The values below come from article PMC7819943, “Rice protein-binding microarrays: a tool to detect cis-acting elements near promoter regions in rice”.

Whole data set: some 39,000 sequences, median “fluorescence intensity (a.u.)” near 4,300, cut for the highest 2% near 39,000. The entries come from a sample that favours the highest values as a whole.

This test addresses T1, OsSMF1 (Oryza sativa, UniProt Q6ZLB0 1-436).
T1 sequence: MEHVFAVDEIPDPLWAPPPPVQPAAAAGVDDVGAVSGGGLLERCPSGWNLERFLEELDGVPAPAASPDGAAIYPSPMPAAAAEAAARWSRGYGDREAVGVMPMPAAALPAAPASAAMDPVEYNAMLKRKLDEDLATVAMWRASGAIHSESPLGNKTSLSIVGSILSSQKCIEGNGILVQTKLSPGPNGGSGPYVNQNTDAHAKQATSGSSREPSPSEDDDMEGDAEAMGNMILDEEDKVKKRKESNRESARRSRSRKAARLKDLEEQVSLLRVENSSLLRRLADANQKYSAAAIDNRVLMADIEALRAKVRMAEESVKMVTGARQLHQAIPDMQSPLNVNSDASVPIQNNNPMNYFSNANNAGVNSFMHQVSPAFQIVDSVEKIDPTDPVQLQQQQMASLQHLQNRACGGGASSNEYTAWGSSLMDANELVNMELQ
Description: protein-binding microarray (RPBM); PBS, 2% BSA, 51.3 ng/ul salmon testes DNA, 50 uM zinc acetate, 200 nM TF, 25 C, 1 h; high values mean tight binding. The following applies: protein: recombinant; tags: N-terminal polyhistidine and DsRed monomer fusion (pET32a); chain copies: 2; label: CyDye5-dUTP incorporated in the synthesized complementary strand; 3' TTTTT single-stranded linker to array surface; dsDNA, one strand shown. A digest of the protocol: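 A custom Agilent array was converted to double-stranded form by primer extension with Cy5-dUTP and blocked with 2% BSA. Protein at 200 nM in PBS with 2% BSA, salmon testes DNA and 50 µM zinc acetate was applied for 1 h at 25 °C, followed by washing. The proteins were polyhistidine–DsRed N-terminal fusions of transcription factors, expressed in E. coli BL21-CodonPlus and Ni–NTA-purified. The binding signal is per-feature fluorescence intensity (arbitrary units) from an Axon 4000B scanner.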
For “GGTTTAACCGTTTGGTAGCTGACATGTGCGCCTGGGCATACGGAGTCACCTAGTGCAG”, the binding signal was 3380 fluorescence intensity (a.u.).

“TGACTGCTGGCTCACATCCAGTCATTGGCTTAGCTAGCTGCGGAGTCACCTAGTGCAG”: the binding signal is 4160 fluorescence intensity (a.u.).

On to “CTTATCAAGACTCGTGGCGTGGAAAGCTTTACAGGTGAGGCGGAGTCACCTAGTGCAG”, for which the binding signal was 4710 fluorescence intensity (a.u.).

Turning to “GAAGTGGTTCTGCACTGTGATTTGAAGCCTAGCAACGTGCCGGAGTCACCTAGTGCAG”, the binding signal is 35800 fluorescence intensity (a.u.).

For “TCGAGCCGGTAGATGTCTCAGCTAGTGCTTTATCTGTTCGCGGAGTCACCTAGTGCAG”, the binding signal was 3180 fluorescence intensity (a.u.).

Take “AGATGTGATACATTAGCATTCTAGCACGGCGGTGGCATTGCGGAGTCACCTAGTGCAG”: the binding signal is 3250 fluorescence intensity (a.u.).

With “GCCGCTTCGATGCTGGCGGCAGGGTGGGGCGGGGATGCCTCGGAGTCACCTAGTGCAG”, the binding signal was 6170 fluorescence intensity (a.u.).

As to “ACAGATACAATGAGCGAGCGTTTGGTGTAATATGTGACAGCGGAGTCACCTAGTGCAG”, the binding signal was 43600 fluorescence intensity (a.u.).

Turning to “AGCATGCACCTTGATCACGGGAACGAGCTAGCGAGAGGCACGGAGTCACCTAGTGCAG”, the binding signal is 3720 fluorescence intensity (a.u.).

Regarding “ATTGATGTTACATGCCTCGCAAGCGATGACACGGCAAGCTCGGAGTCACCTAGTGCAG”, the binding signal is 5060 fluorescence intensity (a.u.).

Consider “AGAATTCCGTGATACGCGCATACGCGTCGACAAGAGAAATCGGAGTCACCTAGTGCAG”, for which the binding signal is 3280 fluorescence intensity (a.u.).

On to “GGCTCCGTCTTATCCTAACAACGCCAAGGGGCCACGTATGCGGAGTCACCTAGTGCAG”, for which the binding signal is 7210 fluorescence intensity (a.u.).

In the case of “ACCATGGTCTAACCTACGTGGCATGCCACGTGTGCGTGTGCGGAGTCACCTAGTGCAG”, the binding signal is 56000 fluorescence intensity (a.u.).

As for “GACTGTACACATGAAGGAACATATGTGCTGAAATACTGTACGGAGTCACCTAGTGCAG”, the binding signal is 26100 fluorescence intensity (a.u.).

For the sequence “CATGCCAGGTCAGTCGGCATCCATGAAGACTGCACTGCACCGGAGTCACCTAGTGCAG”, the binding signal is 42600 fluorescence intensity (a.u.).

Consider “AAACACTGAAATTTTAGCATCACGAAGTTCTCACCGAGACCGGAGTCACCTAGTGCAG”, for which the binding signal is 5200 fluorescence intensity (a.u.).

For the sequence “GTAGTCGTAATGTCATCGTCATCGACATCGATGTGTTGCTCGGAGTCACCTAGTGCAG”, the binding signal is 4940 fluorescence intensity (a.u.).

For “CGTGCACGTGTTCACCGGAGGTGCTCGTCAGCAAAGCAGGCGGAGTCACCTAGTGCAG”, the binding signal was 6000 fluorescence intensity (a.u.).

With “CCGGCGTGGCGACGTCAGTACTCTCTTCTGCTTCATTTCTCGGAGTCACCTAGTGCAG”, the binding signal was 7490 fluorescence intensity (a.u.).

With “GAGTGGAGAAGGCGCGCCACCGTCGCTAGAGCCGATGCTGCGGAGTCACCTAGTGCAG”, the binding signal was 47700 fluorescence intensity (a.u.).

Take “CAGTGCTAGGGAAGCGACCAATGATGGATAGTGGGAGGCACGGAGTCACCTAGTGCAG”: the binding signal is 45600 fluorescence intensity (a.u.).

In the case of “TGATTGCAACAGGTGGGCTGGTTTTGCGTCATTTGACCAGCGGAGTCACCTAGTGCAG”, the binding signal was 51900 fluorescence intensity (a.u.).

On to “CCGTGCTACAGCTGGCTACAAATATGTAGCCCTATGCTCTCGGAGTCACCTAGTGCAG”, for which the binding signal is 18300 fluorescence intensity (a.u.).

“CAGTCCACATAACCTGAACCCAGCGTCAATCCGCAAGCAACGGAGTCACCTAGTGCAG”: the binding signal was 40200 fluorescence intensity (a.u.).

With “AATTGTTTACTGATCTTTGCGTTAATGATGATTGTGCCCTCGGAGTCACCTAGTGCAG”, the binding signal was 3160 fluorescence intensity (a.u.).

In the case of “AGCTGGACAAGATCGGAATAGTAGGCCAGGCCCAAAGCAACGGAGTCACCTAGTGCAG”, the binding signal is 49400 fluorescence intensity (a.u.).

Take “GGAAGAAGGCCGCCGACGCACAACAGAGGCGGCGGCGGGGCGGAGTCACCTAGTGCAG”: the binding signal is 3510 fluorescence intensity (a.u.).

With “ATGAGAGATAAGTAGATGACACATTCACAGTTGCTATAGTCGGAGTCACCTAGTGCAG”, the binding signal was 4040 fluorescence intensity (a.u.).

In the case of “AGCAGCGGGCTACAGATTTATAGCCAGCTGTAGCACGGATCGGAGTCACCTAGTGCAG”, the binding signal is 33200 fluorescence intensity (a.u.).

As for “TAGCAGCCAATTAGTCCACTTAATCACCCATGGATCGCGACGGAGTCACCTAGTGCAG”, the binding signal was 3490 fluorescence intensity (a.u.).

In the case of “GATCGTACATGTTCACATAAACACCCACGACACTACCCTACGGAGTCACCTAGTGCAG”, the binding signal was 18400 fluorescence intensity (a.u.).

Regarding “TGATTTAAACATGTTATGTAAGGAGAGTTGGAGACAGATACGGAGTCACCTAGTGCAG”, the binding signal is 22000 fluorescence intensity (a.u.).

For the sequence “GATGGCGGTTTTGCTGATGTGGCGTTGACGTGCCGACCCGCGGAGTCACCTAGTGCAG”, the binding signal is 13200 fluorescence intensity (a.u.).

Regarding “CACAGTGCACGCACGCAGCTACAAAGATGTCGTACGACCACGGAGTCACCTAGTGCAG”, the binding signal was 3260 fluorescence intensity (a.u.).

Take “GGTTGCCATATTTGCTTGTTATGCCGATGTGGACAAGCTTCGGAGTCACCTAGTGCAG”: the binding signal is 5600 fluorescence intensity (a.u.).

“TGCAGCCGCCGACGCGGCGCGCCGACGCGATCTGAAACCCCGGAGTCACCTAGTGCAG”: the binding signal is 3940 fluorescence intensity (a.u.).

As for “GGCCGCGTAGGCGCCACATCAGCCAAAACCACCATCAAAACGGAGTCACCTAGTGCAG”, the binding signal was 4590 fluorescence intensity (a.u.).

Turning to “CTCCGCAGTCGTAGGCCCACGCGAACCATTCCGTGTGCAACGGAGTCACCTAGTGCAG”, the binding signal is 52000 fluorescence intensity (a.u.).

Take “CCAAAATCAGATATCTTAGGATTCATATCGATGTCCAACACGGAGTCACCTAGTGCAG”: the binding signal was 19200 fluorescence intensity (a.u.).

As to “CATTTTGTACTTTGACAAGTATTTAATATTTGCCAGTAGTCGGAGTCACCTAGTGCAG”, the binding signal is 65100 fluorescence intensity (a.u.).

Take “CGGTTGAATTGTTCTTGGCATCATCGGGTGTAACCGTGTACGGAGTCACCTAGTGCAG”: the binding signal was 3350 fluorescence intensity (a.u.).

Regarding “TTCATTCCCAAATGCCACCCGGGCCCACATGTCAGCCTCACGGAGTCACCTAGTGCAG”, the binding signal was 4670 fluorescence intensity (a.u.).

Take “TCGGCATGGGCGGTGGCGCTGGCGCGTCCTCCGATCCCGTCGGAGTCACCTAGTGCAG”: the binding signal was 19900 fluorescence intensity (a.u.).

As to “AATCGTGTCCATGGTCTCCACCTCACGGGAGATTCTCCGCCGGAGTCACCTAGTGCAG”, the binding signal is 3830 fluorescence intensity (a.u.).

Regarding “GCAGTCTTGTAGTCTCGTGCACCAATCGTCGCGCCGCGGCCGGAGTCACCTAGTGCAG”, the binding signal was 22300 fluorescence intensity (a.u.).

For “GTAGAAGACCGGCGGAAAGTGTGAGGAGGGTGACAAGGGGCGGAGTCACCTAGTGCAG”, the binding signal was 3420 fluorescence intensity (a.u.).

In the case of “AAGTTTGGCTGTATTTATTCCACACCATAATTGAAAGTTTCGGAGTCACCTAGTGCAG”, the binding signal was 3160 fluorescence intensity (a.u.).

Regarding “GCCGCACCGGTCGGTTTCAGCGCGTGTGACACGCAGATTCCGGAGTCACCTAGTGCAG”, the binding signal is 3500 fluorescence intensity (a.u.).

For “GGTTTTGGAGAGCGGTTTCACTGACGTGGCAGTGTTGACCCGGAGTCACCTAGTGCAG”, the binding signal is 22900 fluorescence intensity (a.u.).

Consider “GCGTCATCATGACATGCCACGTCAGCACATGGAGCGGGTTCGGAGTCACCTAGTGCAG”, for which the binding signal was 26100 fluorescence intensity (a.u.).

As to “GCAAAATGTCAGGCCGACACAACCCGTCATACTCTTCATGCGGAGTCACCTAGTGCAG”, the binding signal was 3480 fluorescence intensity (a.u.).

As to “CGTAAGCGCCACGTTAATGCCACGTGGGGCGAAGACCTAGCGGAGTCACCTAGTGCAG”, the binding signal is 15100 fluorescence intensity (a.u.).

“GCTATATTAAACATTTGCTAATGACAAATTAATTAGCTTACGGAGTCACCTAGTGCAG”: the binding signal was 14700 fluorescence intensity (a.u.).

For the sequence “CTCTGGCGATGTGGCGTCTGGTCAAATTCATTGTCTCTACCGGAGTCACCTAGTGCAG”, the binding signal was 47900 fluorescence intensity (a.u.).
